# An excerpt weighted towards active compounds, which were near 12% of everything screened.
# PLK1 PBD inh – qHTS for Inhibitors of PLK1-PDB (polo-like kinase 1 - polo-box domain): Primary Screen; Potency, µM, without a hit: max response, negative = inhibition, usual class: inhibitors; Serine/threonine-protein kinase PLK1 (Homo sapiens), P53350; 360,000 tested, 2.8% active; Plk1 PBD binding of FITC phosphopeptide, fluorescence polarization; AID 720504, 2013; note: potency is the fitted concentration of half-maximal effect; series mostly up to about 57 µM; % is set by controls: 0 for no effect and ±100 for the full control effect; nearly all actives have a fitted effect of over 65% in size
# G9a block – qHTS Assay for Inhibitors of Histone Lysine Methyltransferase G9a; Histone-lysine N-methyltransferase EHMT2 (Homo sapiens), Q96KQ7; G9a H3K9 monomethylation, AlphaScreen, 2 h; Potency, µM (doses to about 102 µM), without a hit: at the top dose activity, negative = inhibition, most hits filed as inhibitors; 350,000 tested, 8.8% active; note: potency is the fitted concentration of half-maximal effect; % is set by controls: 0 for no effect and ±100 for the full control effect; nearly all actives have a fitted effect of over 75% in size
#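 Quantitative HTS format: methyltransferase activity on a biotin-tagged H3K9 peptide is measured by AlphaScreen, using a rabbit anti-monomethyl-H3K9 antibody with streptavidin donor and anti-IgG acceptor beads. Final levels are 20 nM enzyme, 500 nM peptide, 20 uM SAM; 2 h RT.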
# PI5P4K alpha inh – qHTS for Inhibitors of phosphatidylinositol 5-phosphate 4-kinase (PI5P4K) | PI5P4Kalpha enzyme, ADP-Glo luminescence, 60 min; active compounds read low | AID 652105, 2013 | 330,000 tested, 1.2% active | Phosphatidylinositol 5-phosphate 4-kinase type-2 alpha (Homo sapiens), P48426 | max response, %; active = max response of -50% or lower; inconclusive = between -30% and -50%; inactive = -30% or higher; note: value at the top dose of about 77 µM; % is set by controls: 0 for no effect and ±100 for the full control effect
# Target sequence (P48426 whole entry, looked up): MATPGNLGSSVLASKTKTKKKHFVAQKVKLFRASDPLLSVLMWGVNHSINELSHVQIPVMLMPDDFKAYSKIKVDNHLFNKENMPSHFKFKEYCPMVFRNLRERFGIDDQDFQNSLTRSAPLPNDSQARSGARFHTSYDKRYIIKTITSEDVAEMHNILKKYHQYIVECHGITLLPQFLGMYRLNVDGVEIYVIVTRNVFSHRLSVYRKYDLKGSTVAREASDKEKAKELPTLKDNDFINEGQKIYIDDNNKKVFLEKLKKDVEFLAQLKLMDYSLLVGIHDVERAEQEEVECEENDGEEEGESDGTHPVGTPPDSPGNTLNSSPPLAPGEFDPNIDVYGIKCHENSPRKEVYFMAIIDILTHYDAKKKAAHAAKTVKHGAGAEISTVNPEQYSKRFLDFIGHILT
#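 Compounds were pin-transferred onto PI5P4Kalpha and substrate in HEPES pH 7.4 buffer with EGTA, CHAPS and 5% DMSO. ATP (5 microM final) started the reaction, which ran 60 minutes at room temperature before ADP-Glo detection.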
# BAZ2B block – qHTS Assay for Inhibitors of BAZ2B; Bromodomain adjacent to zinc finger domain protein 2B (Homo sapiens), Q9UIF8; AlphaScreen BAZ2B-H3K14Ac peptide displacement; Potency, µM (highest dose often 114 µM), inactives show at the highest dose activity change, negative = inhibition, hits mostly inhibitors; 360,000 tested, 4.4% active; note: potency is the fitted concentration of half-maximal effect; % is set by controls: 0 for no effect and ±100 for the full control effect; nearly all actives have a fitted effect of over 60% in size
#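 AlphaScreen luminescence quantifies BAZ2B engagement of H3K14Ac peptide; the protein and biotinylated peptide are both at 50 nM final, buffer PBS pH 7.4 with 0.01% Tween-20, all steps at room temperature.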
# JMJD2A Tudor inh – qHTS Assay for Inhibitors of JMJD2A-Tudor Domain. Lysine-specific demethylase 4A (Homo sapiens), O75164. AlphaScreen JMJD2A-Tudor / H3K4me3 peptide binding. Potency, µM (highest dose often 114 µM), for inactives: top-dose activity change, negative = inhibition, most hits filed as inhibitors. 390,000 tested, 4.4% active. AID 504339, 2011; note: potency is the fitted concentration of half-maximal effect; % is set by controls: 0 for no effect and ±100 for the full control effect; nearly all actives have a fitted effect of over 50% in size
# HP1b binding inh – HTS for Inhibitors of HP1-beta Chromodomain Interactions with Methylated Histone Tails. Potency, µM (doses to about 114 µM), for inactives: top-dose activity change, negative = inhibition, most hits filed as inhibitors. Chromobox protein homolog 1 (Homo sapiens), P83916. AlphaScreen HP1-beta / biotin-H3K9me3 peptide binding. 390,000 tested, 0.56% active. AID 540317, 2011; note: potency is the fitted concentration of half-maximal effect; nearly all actives have a fitted effect of over 70% in size
# Target sequence (P83916 whole entry, looked up): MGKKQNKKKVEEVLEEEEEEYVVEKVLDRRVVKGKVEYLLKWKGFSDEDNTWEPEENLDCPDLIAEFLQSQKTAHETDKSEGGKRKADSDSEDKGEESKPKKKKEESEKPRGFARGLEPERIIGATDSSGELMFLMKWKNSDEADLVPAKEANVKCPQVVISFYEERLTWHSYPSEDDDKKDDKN
#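 HP1-beta protein (50 nM final) preincubated 30 min at room temperature with biotinylated H3(1-18)K9me3 peptide (50 nM) in PBS pH 7.4, 0.01% Tween-20, then compound added for 30 min. AlphaScreen streptavidin donor/nickel chelate acceptor beads (10 ug/mL final), 30 min dark, luminescence read.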
# The depositor's hits bear a star; ? = inconclusive; . = no result shown; [ ] = dose if it differs, or a comment. Unless noted, calls come from the whole dose curve; as a rule, active = well fitted curve in the direction sought with a large enough effect; inconclusive = small, poorly fitted or top-dose-only effect, or another doubt; inactive = no such curve, though single readings can be large; an effect the other way counts as inactive or inconclusive.
SMILES,PLK1 PBD inh,G9a block,PI5P4K alpha inh,BAZ2B block,JMJD2A Tudor inh,HP1b binding inh
COc1ccccc1-c1csc(Nc2ccc(Oc3ccccc3)cc2)n1,-6.2%,.,6.0,.,.,.
COc1cc(CN2CCNC(=O)C2CC(=O)NCCCC2CCCC2)cc(OC)c1 (stereo not drawn),-26.3%,70.8µM*,9.1,-22.0%,-25.8%,20.6%
COc1cc2c(cc1OC)C(CSc1ccccc1C(=O)O)=NC(C)(C)C2,-11.4%,?,-2.3,79.4µM*,?,-0.6%
COc1ccccc1-n1c(SCC(=O)NCc2ccc3c(c2)OCO3)nc2cc([N+](=O)[O-])ccc21,?,?,-13.0,-36.9%,50.1µM*,?
C=CCn1c(=O)c2ccccc2n2c(=S)[nH]nc12,-5.6%,7.94µM*,-13.2,-10.3%,7.94µM*,-18.8%
COc1ccc(O)c(/C=N/Nc2nc(C)cc(-c3ccccc3)n2)c1,2.2%,.,18.7,.,35.5µM*,?
O=C(CSc1nnc(CNC(=O)c2ccc(F)cc2)o1)Nc1nccs1,?,.,8.0,79.4µM*,-34.6%,35.0%
Cc1ccc(CCNC(=O)c2ccc(CSCc3ccccc3C)o2)cc1,.,15.7%[59 µM],.,32.5%,-22.9%,57.4%
CC(C)OCCCNC(=O)CN1CCN(Cc2ccccc2Cl)C1=O,3.36µM*,1.4%,?,8.1%,-32.2%[11.4 µM],-7.3%
COc1ccc(-n2c(-c3ccco3)n[nH]c2=S)cc1,-7.8%,3.98µM*,.,-3.5%,4.47µM*,?
CCc1ccc(CNC(=O)c2ccc3c(c2)N=C(C)c2cc(C)ccc2S3)cc1,.,-25.6%[59 µM],.,-17.4%,-28.8%,17.3%
COc1cc2c(cc1NC(=O)c1ccccc1C)n(C)c(=O)n2C,.,-9.9%[59 µM],.,50.1µM*,-22.3%,15.1%
Cc1cccc(NC(=O)CSCC(=O)N(C)CCOc2ccc(Cl)cc2)c1,-4.0%,56.2µM*,10.8,-3.3%,-10.3%,23.3%
N#CC1=C2N=C(N)c3c(sc4c3CCCCC4)N2C2=C(C(=O)CCC2)C1c1ccccc1 (stereo not drawn),-7.2%,-9.3%[59 µM],.,44.7µM*,?,-6.3%
CCSc1ncc(Cl)c(C(=O)N(Cc2ccccc2)Cc2ccco2)n1,.,17.4%[59 µM],.,24.2%,1.7%,55.3%
CCn1cc(C(=O)N2CCN(c3ccc([N+](=O)[O-])cc3)CC2)c(=O)c2ccc(C)nc21,-5.5%,-45.4%,-0.8,.,-18.6%,10.3%
COc1ccccc1N1CCN(Cc2cc(=O)c(OCC(=O)NC(C)C)co2)CC1,9.47µM*,-7.7%,2.3,-2.6%,?,-16.6%
COc1ccc(N2CCN(c3n[nH]c(N)n3)CC2)cc1,?,-16.2%[59 µM],5.7,-28.8%,-26.4%,?
CC[n+]1c(/C=C/c2c[nH]c3ccccc23)ccc2cc(C)ccc21,94.8%,35.5µM*,-18.5,?,?,-19.1%
O=C(NNS(=O)(=O)c1ccccc1[N+](=O)[O-])c1cccc(Br)c1,-20.8%,-5.2%,-2.2,-19.6%,11.2µM*,21.1%
O=C1OC(CO)CN1Cc1ccccc1 (stereo not drawn),-7.2%,0.7%,-4.9,1.1%,-9.5%,7.4%
CCOC(=O)c1ccc(CN(Cc2ccccc2)S(=O)(=O)c2ccc(C)cc2)cc1,.,66.0%[59 µM],.,5.1%,-22.0%,93.8%
CC1(C(=O)NCc2ccco2)CCN1C(=O)C1(c2ccccc2)CC1 (stereo not drawn),-13.4%,.,0.9,.,.,.
O=C(CCN1C(=O)/C(=C\C=C\c2ccccc2)SC1=S)Nc1ccc(C(=O)O)cc1,23.8µM*,31.6µM*,?,15.8µM*,22.4µM*,50.1µM*
O=c1c2nccnc2[nH]c(=S)n1Cc1ccccc1,-18.2%,39.8µM*,-8.5,.,-0.7%,66.6%
SMILES,PLK1 PBD inh,G9a block,PI5P4K alpha inh,BAZ2B block,JMJD2A Tudor inh,HP1b binding inh
CSc1ccccc1NC(=O)COC(=O)c1ccc(-n2nc(C)cc2C)cc1,-3.2%,.,-11.3,.,-18.8%,18.3%
COc1ccccc1N1CCN(C(=O)COc2ccc(Cl)cc2Br)CC1,-0.5%,-50.8%[59 µM],17.1,.,-18.1%,32.2%
CCOC(=O)c1[nH]c2c(c1Cc1ccccc1OC)C(=O)CC(c1ccc(OCC)cc1)C2 (stereo not drawn),.,-0.2%[59 µM],.,-4.1%,-5.1%,22.4%
Nn1c(-c2ccco2)n[nH]c1=S,-10.2%,8.91µM*,.,50.1µM*,7.08µM*,?
CC(=O)N1CCN(S(=O)(=O)c2cccc(C(=O)OCc3cccc(F)c3)c2)CC1,-6.9%,13.1%[12.7 µM],-3.0,9.6%,2.9%,28.3%
CCCCn1c(N)c(N(CC(C)C)C(=O)Cc2ccc3c(c2)OCCO3)c(=O)[nH]c1=O,-2.2%,50.1µM*,1.4,-3.8%,-9.5%,26.2%
COc1ccc(NC(=O)CNCc2ccc(Cl)cc2)cc1S(=O)(=O)N1CCOCC1,5.5%,.,-0.5,.,3.55µM*,?
O=C(O)c1ccc(NS(=O)(=O)c2ccc3c(c2)C(=O)c2ccccc2C3=O)cc1,-20.8%,44.7µM*,0.1,-35.3%,-19.6%,23.9%
Cc1nnc(NC(=O)c2ccc(S(=O)(=O)N(C)Cc3ccccc3)cc2)o1,-8.7%,-1.5%,-9.5,79.4µM*,?,42.7%
C/C(=C\C=C(C#N)C#N)c1cc(C#N)c(N)o1,107.7%,20µM*,?,25.1µM*,?,?
CCC(NC(=O)CCl)c1ccc(C)cc1 (stereo not drawn),29.9µM*,-40.1%,-8.8,-22.0%,56.2µM*,-11.6%
Fc1ccccc1C1c2cccn2CCN1C(=S)Nc1ccc(Br)cc1 (stereo not drawn),-1.1%,25.1µM*,8.8,-4.1%,-23.3%,19.7%
CCN1/C(=C/C=C/c2oc3ccc4ccccc4c3[n+]2CC)Oc2ccc3ccccc3c21,80.9%,?,-73.8*,?,?,-10.3%
CCN(CCCNC(=O)CC(C(=O)N1CCc2ccccc21)n1ccnc1)c1cccc(C)c1 (stereo not drawn),-9.5%,?,.,37.3%,50.1µM*,-34.4%
